Data reported in the supplement of paper PMC11402862.

Target: FXR LBD (GAL4 fusion) (UniProt Q96RI1)
Assay: luciferase reporter transactivation, fold of solvent control; higher = stronger receptor activation
Conditions: HEK293T, exposure time: 24 h
Experimental: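 HEK293T cells were transiently transfected with a GAL4-DBD fused to the ligand-binding domain of a human nuclear receptor (PPARα, PPARγ, PPARδ, FXR, LXRα, PXR, RARα or CAR), the GAL4-(UAS)5-TK firefly luciferase reporter and a Renilla luciferase normalisation plasmid. Cells were exposed to compound for 24 h in 0.5% DMSO. Firefly/Renilla luciferase was expressed as fold of the solvent control (=1). Values are the mean of 2-3 biological replicates; receptor agonists were used as positive controls.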

Chain of FXR LBD (GAL4 fusion) (Q96RI1 whole entry, looked up, the tested form may be a part): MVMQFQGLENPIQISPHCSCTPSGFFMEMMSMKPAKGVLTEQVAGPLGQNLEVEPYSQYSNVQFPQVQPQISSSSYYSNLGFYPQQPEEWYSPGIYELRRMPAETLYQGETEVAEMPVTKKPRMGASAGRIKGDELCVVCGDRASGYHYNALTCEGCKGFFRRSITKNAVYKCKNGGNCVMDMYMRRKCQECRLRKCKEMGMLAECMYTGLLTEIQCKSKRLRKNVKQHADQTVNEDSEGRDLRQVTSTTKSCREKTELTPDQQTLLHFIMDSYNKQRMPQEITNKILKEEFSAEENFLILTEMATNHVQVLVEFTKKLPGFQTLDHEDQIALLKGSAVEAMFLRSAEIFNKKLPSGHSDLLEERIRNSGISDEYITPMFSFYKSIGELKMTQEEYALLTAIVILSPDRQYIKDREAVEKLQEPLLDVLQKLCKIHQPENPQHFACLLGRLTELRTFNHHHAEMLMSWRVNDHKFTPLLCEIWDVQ

Structure (SMILES)	luciferase reporter transactivation (concentration: 1 µM)	luciferase reporter transactivation (concentration: 5 µM)	luciferase reporter transactivation (concentration: 10 µM)	luciferase reporter transactivation (concentration: 25 µM)	luciferase reporter transactivation (concentration: 50 µM)	luciferase reporter transactivation (concentration: 100 µM)	luciferase reporter transactivation (concentration: 250 µM)	luciferase reporter transactivation (concentration: 500 µM)	luciferase reporter transactivation (concentration: 2.5 µM)
O=C(O)C(F)(F)C(F)(F)F [perfluoropropanoic acid]	1.54	1.63	1.39	0.693	1.46	1.43	1.27	1.62	
NS(=O)(=O)C(F)(F)C(F)(F)C(F)(F)C(F)(F)C(F)(F)C(F)(F)C(F)(F)C(F)(F)F [perfluorooctane sulfonamide]	0.705	1.1	0.752			1.01			0.788
